{
  "source": "PubChem BioAssay",
  "note": "Unmarked numbers belong to inactive results. How the calls were made is not given here.",
  "data": [
    {"target": "Pantothenate synthetase (Mycobacterium tuberculosis (strain ATCC 25618 / H37Rv)) (UniProt P9WIL5)", "sequence (P9WIL5 whole entry, looked up)": "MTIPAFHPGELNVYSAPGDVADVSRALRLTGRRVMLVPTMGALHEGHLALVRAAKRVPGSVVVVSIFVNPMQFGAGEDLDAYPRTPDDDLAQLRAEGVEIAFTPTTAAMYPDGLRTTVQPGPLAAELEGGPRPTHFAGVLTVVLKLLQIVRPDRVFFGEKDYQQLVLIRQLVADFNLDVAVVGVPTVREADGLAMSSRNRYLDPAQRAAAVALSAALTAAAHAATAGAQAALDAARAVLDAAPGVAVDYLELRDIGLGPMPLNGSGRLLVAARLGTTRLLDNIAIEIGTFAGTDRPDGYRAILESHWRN", "experiment": "Coupled enzyme confirmation of inhibitors against recombinant Mtb PanC (AID 375);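 further: 0% = full reaction with vehicle and 100% = no enzyme background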", "conditions": "coupled enzyme assay; at 10 µM, active compounds read high", "units": {"inhibition": "%"}, "values": [
      {"smiles": "CCC(C)n1[nH]c(=O)c2c(C)cc(C)nc21", "note": "(stereo not given)", "inhibition": 0},
      {"smiles": "Cc1ccc(-c2cc(C(F)F)n3ncc(C(=O)N4CCN(c5ccccn5)CC4)c3n2)cc1", "inhibition": 6},
      {"smiles": "Nc1nc(N)c2nc(-c3ccccc3)c(N)nc2n1", "inhibition": 0},
      {"smiles": "CCOC(=O)Cn1nnnc1CN(Cc1ccc(OC)cc1)Cc1cc2cc(C)cc(C)c2[nH]c1=O", "inhibition": 3},
      {"smiles": "O=C1CCCc2c1cc(C(=O)NCc1ccco1)c(=O)n2-c1ccc(Cl)cc1", "inhibition": 9},
      {"smiles": "COc1ccccc1NS(=O)(=O)c1ccc(NC(=O)c2nc3ncccn3n2)cc1", "inhibition": 0},
      {"smiles": "CCOC(=O)C(C(=O)OCC)C(C)C#CCN1CCCCC1", "note": "(stereo not given)", "inhibition": 4},
      {"smiles": "NC(=O)CN1C(=O)C(O)(CC(=O)c2ccccc2O)c2ccccc21", "note": "(stereo not given)", "inhibition": 0},
      {"smiles": "Cc1cc(C(=O)NCCCN2CCOCC2)n(-c2ccccc2)n1", "inhibition": 0},
      {"smiles": "COc1ccc(CCNC(=O)C2CCN(C(=O)N(C)C)CC2)cc1OC", "inhibition": 0},
      {"smiles": "Cc1ccc(NCC(O)C(O)C(O)CO)cc1C", "note": "(stereo not given)", "inhibition": 0},
      {"smiles": "COc1cccc(-c2nnn(CC(=O)O)n2)c1", "inhibition": 0},
      {"smiles": "CCOC(=O)N1CCN(c2c(NCCN(C)Cc3ccccc3)c(=O)c2=O)CC1", "inhibition": 0},
      {"smiles": "Cc1ccc(-n2nc3cc(Cl)c(NC(=O)c4ccco4)cc3n2)cc1", "inhibition": 3},
      {"smiles": "COc1cccc(OC)c1OCCNCCO", "inhibition": 2},
      {"smiles": "CCN(CC)C(=O)C1CCCN(Cc2ccc(N(C)C)cc2)C1", "note": "(stereo not given)", "inhibition": 1},
      {"smiles": "CCCOC(=O)/C(C(N)=NCc1ccccc1)=C(\\O)OCCC", "inhibition": 0},
      {"smiles": "O=C(NCCCNC1CCCCC1)c1ccc(/C=N/O)nc1", "inhibition": 0},
      {"smiles": "CC[C@H]1CN2CCc3cc(OC)c(OC)cc3[C@@H]2C[C@@H]1C[C@H]1NCCc2cc(OC)c(OC)cc21", "inhibition": 0},
      {"smiles": "CCOC(=O)Cn1c(CN(C)Cc2ccccc2)nc2c1c(=O)n(C)c(=O)n2C", "inhibition": 5},
      {"smiles": "O=C(COc1ccccc1Cl)NCCCN1CCOCC1", "inhibition": 0},
      {"smiles": "O=C(NC(=O)c1ccc(Cl)cc1)Nc1cc(N2CCCCC2)ncn1", "inhibition": 0},
      {"smiles": "C[C@]12CC[C@@H]3c4ccc(O[C@@H]5O[C@H](C(=O)O)[C@@H](O)[C@H](O)[C@H]5O)cc4CC[C@H]3[C@@H]1C[C@@H](O)[C@@H]2O", "inhibition": 14},
      {"smiles": "O=C(C1CCN(c2nnc(-n3cccc3)s2)CC1)N1CCc2ccccc2C1", "inhibition": 0},
      {"smiles": "Cc1c(C(=O)O)oc2ccc(S(=O)(=O)NCCC3=CCCCC3)cc12", "inhibition": 2},
      {"smiles": "Cn1c2c(c(=O)n(C)c1=O)C(c1cccc(Br)c1)C1C(=O)c3ccccc3C1=N2", "note": "(stereo not given)", "inhibition": 9},
      {"smiles": "CCCN1C(=O)c2cc(C(=O)O)ccc2C1O", "note": "(stereo not given)", "inhibition": 0},
      {"smiles": "Cc1cc(NC(=O)CCC(=O)N(c2cccnc2)C(C(=O)NC2CCCC2)c2ccccc2F)no1", "note": "(stereo not given)", "inhibition": 0},
      {"smiles": "CCOC(=O)CSc1nnc([C@H](CC(C)C)NC(=O)OC(C)(C)C)o1", "inhibition": 2},
      {"smiles": "CCN(CC)CCOc1cccc(C(C)C)c1", "inhibition": 4},
      {"smiles": "COC(=O)c1ccccc1NC(=O)Cn1ccnc1", "inhibition": 0},
      {"smiles": "Cc1cc(C)n2nc(S(=O)(=O)N(C)Cc3ccccc3)nc2n1", "inhibition": 0},
      {"smiles": "Cc1nn(-c2ccccc2)c(C)c1C(=O)OCC(=O)c1c(N)n(CC(C)C)c(=O)n(C)c1=O", "inhibition": 9},
      {"smiles": "c1cnc(NCCNc2ncccn2)nc1", "inhibition": 0},
      {"smiles": "Cc1nc2ccc(S(=O)(=O)NCC(=O)N(C)Cc3ccco3)cc2s1", "inhibition": 0},
      {"smiles": "CCCCNC(=O)Nc1ccnn1C1CCCCC1", "inhibition": 1},
      {"smiles": "COc1cc(C2NC(=O)NC(C)=C2C(=O)OCC2CCCO2)ccc1O", "note": "(stereo not given)", "inhibition": 0},
      {"smiles": "c1ccc2[nH]c(CSc3nnc(-c4ccncc4)o3)nc2c1", "inhibition": 4},
      {"smiles": "O=C(c1cccs1)N1CCN=C1SCc1ccccc1", "inhibition": 4},
      {"smiles": "CC(=O)O[C@H]1C[C@@H]2CC[C@@H]3[C@H](CC[C@@]4(C)[C@H]3C[C@H]([N+]3(C)CCCCC3)[C@@H]4OC(C)=O)[C@@]2(C)C[C@@H]1[N+]1(C)CCCCC1", "inhibition": 0}
    ]}
  ]
}
